# Assay results as given in the supplement of paper PMC4166925.
# ± gives the standard deviation of the averaged measurements. Over roughly 33,000 sequences, “E-score (dimensionless, -0.5 to 0.5)” has its median near -0.049; the highest 2% begin near 0.37. Many of the other results were omitted from the sample, so the highest values are more common in it than they were.
# Tested on: T1, PmTbr T-box DNA-binding domain (GST fusion)
# T1 sequence: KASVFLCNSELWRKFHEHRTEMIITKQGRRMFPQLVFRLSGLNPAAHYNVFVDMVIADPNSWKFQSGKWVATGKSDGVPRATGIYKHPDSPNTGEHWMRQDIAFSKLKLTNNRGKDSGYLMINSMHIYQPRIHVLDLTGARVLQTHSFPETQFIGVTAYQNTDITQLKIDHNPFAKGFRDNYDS
# Assay: PBM E-score of 8-mer (E-score (dimensionless, -0.5 to 0.5)); Tbr is Tbrain of the sea star Patiria miniata (Pm) or the sea urchin Strongylocentrotus purpuratus (Sp); higher = stronger binding preference
# Conditions: the construct has about 5 more residues each side
# Description: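 Universal protein-binding microarray (Agilent AMADID 016060, 60-bp probes with a 35-bp variable region) incubated with 200 nM GST-fused Patiria miniata Tbr T-box DNA-binding domain (residues 272-466) in PBS pH 7.5. Scored for every ungapped 8-mer (given with its reverse complement) by the Universal PBM Analysis Suite as E-score (modified Wilcoxon-Mann-Whitney enrichment, range -0.5 to 0.5; >0.45 counts as bound) and Z-score of median probe intensity. Two replicate arrays (datasets 1 and 2).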
row,Sequence,PBM E-score of 8-mer
1,CGAAGGGA,0.00651 ± 0.088
2,CGTGAGAG,0.265 ± 0.0088
3,ACAACACG,0.251 ± 0.017
4,ATATCACC,0.364 ± 0.013
5,GCGTCACA,0.307 ± 0.014
6,AACCTTAG,-0.0923 ± 0.0088
7,GGACGCAC,-0.0479 ± 0.052
8,ACAGCCTC,-0.206 ± 0.14
9,AAACTTCG,0.00852 ± 0.068
10,AGGCTGAA,-0.124 ± 0.018
11,CTGGCACC,0.411 ± 0.018
12,ACAGCGCG,0.258 ± 0.0087
13,ATAAGGTA,0.0248 ± 0.096
14,CAGTGCGA,0.386 ± 0.019
15,GAGGGTGA,0.279 ± 0.005
16,AGTGCGAA,0.4725 ± 0.00067
17,ACCTTAAC,0.0595 ± 0.0064
18,ATGTTGAA,-0.107 ± 0.017
19,ACAAGGTG,0.429 ± 0.006
20,ACGGCTCT,-0.15 ± 0.033
21,CCCACCCG,0.105 ± 0.0088
22,GCTCTAAC,0.0585 ± 0.0059
23,CGTGCAGC,0.0118 ± 0.029
24,GGGTGGGA,0.237 ± 0.011
25,ACGTGTCG,0.385 ± 0.022

row,Sequence,PBM E-score of 8-mer
1,AGTGCTAA,0.421 ± 0.012
2,GGGGGCGA,0.01664 ± 0.00016
3,CAACACTA,0.323 ± 0.04
4,TACTACGA,0.0382 ± 0.023
5,ATGCTGCC,-0.293 ± 0.037
6,AATGTGGC,0.163 ± 0.0047
7,GTCACCCA,0.259 ± 0.056
8,GTGAGAAA,0.458 ± 0.012
9,ATGTGCCA,0.375 ± 0.0048
10,ACTGTGAC,0.239 ± 0.026
11,AAGAAAAC,-0.0889 ± 0.032
12,AACACCCA,0.348 ± 0.029
13,CGTAAACG,0.0455 ± 0.046
14,AACTTAAT,-0.0144 ± 0.063
15,CTCGCAGA,0.00155 ± 0.054
16,TCAAATGA,-0.203 ± 0.019
17,GCCAGTCA,0.0625 ± 0.0016
18,ATGTCCGG,-0.174 ± 0.071
19,CGACCTCG,0.14 ± 0.074
20,ACAGGGCG,0.0776 ± 0.037
21,GAGGTGCC,0.409 ± 0.03
22,CACCACCA,0.201 ± 0.034
23,CCTTGTTA,0.126 ± 0.011
24,CAACTGTG,0.231 ± 0.015
25,AGCTCCCA,-0.308 ± 0.076

row,Sequence,PBM E-score of 8-mer
1,CCGAAGTA,-0.302 ± 0.021
2,ACGCCTGG,0.236 ± 0.015
3,CACACTCA,0.3814 ± 0.0034
4,GACACAGC,0.1102 ± 0.00023
5,CACCTACG,0.412 ± 0.0089
6,TACCTGCA,-0.174 ± 0.0055
7,CGACCAAC,0.00547 ± 0.043
8,CTGCGATA,0.169 ± 0.046
9,CCGACACG,0.261 ± 0.013
10,AAGACACC,0.3306 ± 0.0024
11,GTGGCTCA,0.0273 ± 0.048
12,GGGTTGAA,-0.0332 ± 0.073
13,ATGTGCCC,-0.0261 ± 0.068
14,ACCTCACG,0.269 ± 0.038
15,AATAGGTC,-0.258 ± 0.012
16,CACCTTAG,0.4473 ± 0.0023
17,AGGGAACG,0.0301 ± 0.15
18,AGCACCCT,0.309 ± 0.031
19,CGGTGGGA,-0.0368 ± 0.0018
20,AGCTAACG,0.157 ± 0.031
21,AGACCTCT,-0.301 ± 0.015
22,AGGTGAGC,0.303 ± 0.042
23,CTGGCGAC,0.124 ± 0.059
24,GGTGTCTA,0.376 ± 0.007
25,AACTGGAG,-0.0661 ± 0.0033

row,Sequence,PBM E-score of 8-mer
1,CACCAGGG,0.0472 ± 0.096
2,TAGCACCA,0.403 ± 0.015
3,AAGTGTCT,0.329 ± 0.022
4,GAGACACA,0.053 ± 0.046
5,GTTAAACA,0.00153 ± 0.043
6,GAGAAAAC,0.0669 ± 0.12
7,AAGAGGTA,-0.158 ± 0.021
8,CTGTGACA,0.3356 ± 0.0016
9,GACTGAGA,-0.181 ± 0.085
10,CAGGCTTA,-0.197 ± 0.047
11,CACACTTC,0.445 ± 0.005
12,TCTGCGAA,0.201 ± 0.038
13,CTTTGGCA,0.288 ± 0.017
14,CGAGCAAA,-0.0522 ± 0.042
15,AAAGTGTC,0.4215 ± 0.0027
16,GAAACCGA,-0.0132 ± 0.073
17,ACAGACAT,0.0773 ± 0.016
18,GTACTTAA,-0.16 ± 0.011
19,CGTGTGAA,0.4524 ± 0.0013
20,AGGCGTGG,0.265 ± 0.016
21,ACCACCCG,0.189 ± 0.017
22,CACCTGCC,0.406 ± 0.021
23,AACGAGCC,-0.319 ± 0.096
24,TCTTAGCA,0.2 ± 0.017
25,AGTGTCCC,0.176 ± 0.004

row,Sequence,PBM E-score of 8-mer
1,TGAAGCAA,-0.229 ± 0.055
2,CAAGTGAC,0.325 ± 0.021
3,ACTGTCAC,0.392 ± 0.018
4,CTATTATC,-0.101 ± 0.018
5,GAAGGTGA,0.406 ± 0.011
6,AGGTGGGA,0.418 ± 0.01
7,ATTGCGAA,0.27169 ± 0.00012
8,CGTGTCGA,0.288 ± 0.052
9,TGTGTGAA,0.4728 ± 0.0017
10,ACATTACC,-0.144 ± 0.023
11,AGCGACAC,0.317 ± 0.054
12,CCTGTCAA,0.309 ± 0.024
13,AACCTCGC,0.196 ± 0.035
14,AGTCACAT,0.11 ± 0.058
15,ACAAGTGG,0.375 ± 0.017
16,CTGTGTGA,0.298 ± 0.018
17,AACACATA,0.373 ± 0.0082
18,CAATCGCC,-0.0698 ± 0.068
19,CCGTGTGA,0.335 ± 0.015
20,GCACCCTA,0.133 ± 0.089
21,GAACCGTC,-0.07 ± 0.048
22,TGTTAACA,0.38 ± 0.0039
23,CACCTGCG,0.429 ± 0.019
24,CTTCTATA,-0.287 ± 0.067
25,CACAGCGA,0.0526 ± 0.053

row,Sequence,PBM E-score of 8-mer
1,CACACGTA,0.357 ± 0.0053
2,GTGCGAGA,0.43391 ± 0.00018
3,GTGTAGAA,0.164 ± 0.051
4,GACCCTTA,-0.0822 ± 0.0071
5,ACAACACC,0.435 ± 0.023
6,AGTGTTAT,0.397 ± 0.016
7,CCACCTGA,0.172 ± 0.044
8,AGGTTAAG,-0.186 ± 0.083
9,AGTGTAAA,0.287 ± 0.081
10,GTGTATCA,-0.00951 ± 0.055
11,GCCATAGA,-0.0661 ± 0.067
12,GACCTCAC,0.0743 ± 0.032
13,CAATCATA,-0.102 ± 0.056
14,CGAGATCC,0.0268 ± 0.01
15,GATGCCAC,0.182 ± 0.072
16,TAGTGTGA,0.446 ± 0.0044
17,TGCCCACA,-0.0968 ± 0.015
18,CCCCTTCG,-0.126 ± 0.029
19,GTGTTAAA,0.429 ± 0.021
20,ACCAGCCT,-0.14 ± 0.082
21,CGTGTTAA,0.409 ± 0.029
22,ACACCTAG,0.462 ± 0.0066
23,GGAGGAGA,-0.011 ± 0.0051
24,CCACGTTA,0.131 ± 0.0074
25,AACCTCTA,-0.151 ± 0.025

row,Sequence,PBM E-score of 8-mer
1,AGCTGTGC,0.182 ± 0.0098
2,AACACCGC,0.287 ± 0.0081
3,ACCCACGG,-0.132 ± 0.022
4,ATGGAGGA,-0.217 ± 0.015
5,AGCGTGTC,0.174 ± 0.034
6,AAAGGTAT,-0.0701 ± 0.061
7,GCGGGTTA,0.0385 ± 0.009
8,CACCTTTC,0.411 ± 0.034
9,GTTAGGCA,-0.0852 ± 0.013
10,AGTTCGCC,0.0555 ± 0.091
11,CGCCAAGC,0.0166 ± 0.082
12,AGACCTTC,-0.269 ± 0.022
13,AGGCAGCG,-0.0107 ± 0.078
14,CTAGGTGC,0.403 ± 0.008
15,GCTTTACC,-0.126 ± 0.066
16,CCGTGTCG,0.144 ± 0.045
17,CCCGGTCG,-0.111 ± 0.059
18,GATTCACC,-0.167 ± 0.0053
19,CCCTAATA,-0.219 ± 0.027
20,AGCGTGAG,0.24 ± 0.042
21,CGGGGCAA,-0.147 ± 0.097
22,GACCTACC,-0.153 ± 0.0062
